# SENP8 block-1 = SENP8 protease inhibitors, primary screen, biochemical, luminescence | Sentrin-specific protease 8 (Homo sapiens), Q96LD8 | purified SENP8, Z-RLRGG-aminoluciferin cleavage | inhibition, % at 10 µM | 330,000 compounds, 1.2% hits; in the data active means inhibition above about 50%
# SENP8 block-2 = human SENP8 protease inhibitors, primary screen, biochemical, fluorescence, Nedd8 protein substrate, uHTS | 360,000 compounds, 0.64% hits | AID 602440, 2012 | Sentrin-specific protease 8 (Homo sapiens), Q96LD8 | inhibition, % at 20 µM | recombinant SENP8; in the data active means inhibition mostly above about 40%, no sharp cut-off; inactive means mostly below about 27%
# PPC-1+TRAIL kill = compounds killing PPC-1 cancer cells with TRAIL present, primary screen, TRAIL potentiator project, ATPLite luminescence, uHTS. PPC-1 cells + TRAIL, ATPLite viability luminescence. cell killing (% activity), % at 4 µM or 5 µM. 220,000 compounds, 0.41% hits. AID 1443, 2008;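 active means cell killing above 50% in the first pass at 4 µM, then a duplicate retest at 5 µM averaging 50% or more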;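 further: plate controls were cells with TRAIL plus DMSO for no effect and medium-only wells lacking cells for full effect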
# SENP6 inh = SENP6 protease inhibitors, primary screen, biochemical, luminescence, uHTS; inhibition, % at 10 µM; AID 2599, 2010; Sentrin-specific protease 6 (Homo sapiens), Q9GZR1; Recombinant SENP6 catalytic domain, aminoluciferin luminescence; 330,000 compounds, 1.8% hits;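 active means inhibition above about 50% at the single tested dose, limit read from the data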;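 further: plate controls were DMSO wells with enzyme for no effect and DMSO wells lacking enzyme for full effect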
# Target sequence (Q9GZR1 628-1112 limits assumed): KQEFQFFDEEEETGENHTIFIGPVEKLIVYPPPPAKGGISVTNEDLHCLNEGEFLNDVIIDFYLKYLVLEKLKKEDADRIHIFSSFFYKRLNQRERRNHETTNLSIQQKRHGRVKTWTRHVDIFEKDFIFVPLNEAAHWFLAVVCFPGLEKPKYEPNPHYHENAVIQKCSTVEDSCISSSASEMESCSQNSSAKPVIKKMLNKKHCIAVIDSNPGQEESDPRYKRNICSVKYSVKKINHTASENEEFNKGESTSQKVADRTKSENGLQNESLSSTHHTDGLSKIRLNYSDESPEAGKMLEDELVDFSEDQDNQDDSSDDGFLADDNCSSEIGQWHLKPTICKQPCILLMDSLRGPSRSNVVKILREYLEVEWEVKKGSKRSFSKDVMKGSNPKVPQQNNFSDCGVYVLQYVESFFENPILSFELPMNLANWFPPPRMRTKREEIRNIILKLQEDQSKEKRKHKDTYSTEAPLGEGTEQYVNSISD
# TRAIL sens C8 = viability loss with TRAIL in NB7+C8 cells, primary screen, TRAIL sensitizer project, cell-based, ATPlite luminescence; inhibition (viability loss, TRAIL sensitization), % at 10 µM; 360,000 compounds, 1% hits; AID 624354, 2012;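 active means compounds causing at least 50% loss of cell viability in the single-dose screen, relative to plate controls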
# SENP7 inh = SENP7 protease inhibitors, primary screen, biochemical, luminescence, uHTS. Sentrin-specific protease 7 (Homo sapiens), Q9BQF6. recombinant SENP7, Z-RLRGG-aminoluciferin luminescence, 40 min. inhibition, % at 5 µM. 330,000 compounds, 1.5% hits;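 active means inhibition above about 50% at the single test dose, limit read from the data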;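 further: plate controls were DMSO with enzyme for no effect and no enzyme buffer wells for full effect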
# Starred values were filed as active, the others as inactive; x = not tested or not shown. Only some compounds are listed: those with a hit (about 3% of all), similar ones and a draw of the others.
SMILES,SENP8 block-1,SENP8 block-2,PPC-1+TRAIL kill,SENP6 inh,TRAIL sens C8,SENP7 inh
COc1ccccc1/C=C/c1nc2ccccc2c(=O)o1,x,-165,x,x,7,x
CSc1ncc(C(=O)Nc2cccnc2)c(C(F)(F)F)n1,5,-19,x,6,-14,7
CC(=O)Nc1ccc(-c2csc(NC(=O)C3=COCCO3)n2)cc1,-11,-39,x,-1,1,-3
C[C@H](CO)N1C[C@H](C)[C@@H](CN(C)C(=O)NC2CCCCC2)Oc2c(NS(=O)(=O)c3ccccc3)cccc2C1=O,-4,14,x,-9,50*,6
CCCOc1ncnc2c1[nH]c1ccc(OC)cc12,63*,-396,18,77*,33,81*
C/C(=N/NC(=O)c1ccc(C(C)(C)C)cc1)c1ccccn1,1,2,x,5,28,16
COc1ccc(CCNC(=O)c2cc3ccc(Cl)cc3nc2N)cc1,x,-362,x,x,-3,x
CCc1ccc2c(c1)c(N=NC1=NC(=O)CS1)c(O)n2CC,-7,42*,17,-32,0,0
CC1=NN(c2ccccc2)C(=O)/C1=C\c1cc(C)n(-c2ccccc2)c1C,-7,46*,12,6,25,7
CCCn1c(C)cc(C(=O)CN2C(=O)c3ccccc3S2(=O)=O)c1C,x,-9,x,x,58*,x
CC1(C)SC(=S)N(/N=C/c2ccc(O)cc2)C1N(O)C(=O)Nc1ccc([N+](=O)[O-])cc1 (centres undefined),-11,29,1,-8,-22,-12
CC1CCc2nc(NC(=O)CN3CCN(Cc4ccc5c(c4)OCO5)CC3)sc2C1 (centres undefined),0,38,26,-15,-4,5
Cc1ccc(O)c(N=Cc2sc3ccccc3c2Cl)c1,1,8,24,30,-6,1
O=C(Nc1ccc(NC(=O)C2CC2)cc1)c1ccco1,-8,15,x,2,55*,-3
CCOc1ccc(NC2=CC(=O)C(=O)c3ccccc32)cc1,x,-186,x,x,74*,x
O=C(Nc1cc(S(=O)(=O)N2CCCCC2)ccc1Oc1ccccc1)C1=COCCO1,-2,-1,x,3,-5,-1
COc1ccc(C)cc1NC(=O)CN(Cc1nnc(-c2ccc(Cl)cc2)o1)C1CCCC1,-7,-2,25,-4,85*,-1
Nc1nc(=S)c2ncn(C3OC(CO)C(O)C3O)c2[nH]1 (centres undefined),x,37,-22,x,56*,x
CCN(CC(=O)NCc1ccc(F)cc1)C(=O)c1cccc(S(=O)(=O)N(C)c2ccc(OC)cc2)c1,x,10,x,x,-7,x
Cc1ccc2cc(NC(=O)c3cccc(F)c3)ccc2n1,31,25,5,58*,46*,40
Nc1ccc(N2CCCCCC2)cc1,23,x,32,52*,x,26
Cc1ccc(OCC(=O)NC(=S)Nc2ccccn2)c(Br)c1,46,10,x,43,84*,-36
C/C(=N\NC(=O)c1nnn(-c2nonc2N)c1-c1ccc2c(c1)OCO2)c1ccc(C)cc1,-10,-114,x,-1,-8,-5
CC(=O)CSc1ccc(-c2nc3cc(C)c(C)cc3[nH]2)cn1,18,-421,x,34,78*,29
COc1cccc(/C=N/Nc2ncnc(Cl)c2N)c1O,7,-51,60*,16,59*,15
SMILES,SENP8 block-1,SENP8 block-2,PPC-1+TRAIL kill,SENP6 inh,TRAIL sens C8,SENP7 inh
Clc1ccc2[nH]c(-c3ccccc3)cc2c1,62*,-372,8,70*,0,60*
COc1ccc(CCNC(=O)COc2cc(O)c3c(c2)OC(C)(C)CC3=O)cc1OC,-14,36,x,-20,-2,-14
CCSc1nc2ccccc2[nH]1,9,12,13,-3,32,7
Cc1ccc(NNc2c(C)nc3ccccc3nc2=O)cc1,5,20,34,-14,22,0
CN1CCc2c(sc(NC(=O)c3ccc([N+](=O)[O-])o3)c2C(N)=O)C1,15,8,x,22,60*,14
Cn1nc(C(=O)NCc2cccs2)c2ccccc2c1=O,1,22,19,7,-5,0
CC(C)(C)S(=O)(=O)N1C[C@@H]2C(=CC[C@H]3C(=O)N(c4ccccc4)C(=O)[C@@H]23)[C@@H]1CCO,x,8,x,x,-9,x
C=CCNC(=O)NC(=O)COC(=O)/C(C#N)=C/c1ccc(OC)cc1,-3,-14,-6,2,-23,5
CCCCNC(=O)C1(C)CCCCN1CC(=O)c1ccc(OC)cc1 (centres undefined),x,-32,x,x,-8,x
COC1=C(C)C(=O)C2=C(C1=O)C1C3CC4=C(C(=O)C(OC)=C(C)C4=O)C(CNC(=O)C(C)=O)N3C(C#N)C(C2)N1C (centres undefined),x,55*,x,x,86*,x
COc1cc(/C=C(/C#N)c2nc3ccccc3[nH]2)ccc1OCC(=O)Nc1ccccc1C(C)C,1,-31,-11,-12,-2,-3
O=C(Nc1cccc(-c2ccc(N3CCCCC3)nn2)c1)C(F)(F)F,34,-21,x,34,89*,6
Cc1ccc(/C=C2\SC(=S)N(CCC(=O)NNS(=O)(=O)c3ccccc3)C2=O)cc1,4,59*,18,-3,18,-3
CCCOc1ccc(N)cc1N,52*,-44,-3,-4,13,39
C#CCOCCOCCOCCNc1nc(N2CCN(C(=O)CCCCCCCCCCNC(=O)Cn3cc(C[C@@H](C)O)nn3)CC2)nc(N2CCN(C(=O)CCCCCCCCCCNC(=O)[C@H](CCCCN)n3cc(C[C@@H](C)CC)nn3)CC2)n1,-25,19,x,-36,86*,11
COc1ccccc1NC(CC(=O)c1ccccc1)C(=O)OCC(=O)c1ccc(C)cc1 (centres undefined),-1,14,0,-9,65*,5
O=C(Nc1cc(C(F)(F)F)cc(C(F)(F)F)c1)Nc1cnn(-c2ccc([N+](=O)[O-])cc2)c1C(F)(F)F,3,19,17,-11,47*,2
COc1cc2c3nnc(-c4ccc(F)cc4)c-3cn(Cc3ccccc3)c2cc1OC,-7,-397,28,-2,67*,-2
O=c1c2c([nH]c3ccccc13)CCCCCC2,3,-14,2,0,41,10
COc1cc(C(=O)NCCCN2CCCC2=O)cc(Br)c1OCc1ccccc1,-7,-1,x,-6,-9,2
COc1ccc(CSC2=C(C#N)C(=O)NC3(CCCCC3)S2)cc1,x,28,x,x,-13,x
O=S(=O)(Nc1cccc2ccccc12)c1cccs1,-1,-68,x,8,-5,9
COc1ccccc1C(=O)N/C(=C\c1cn(C)c2ccccc12)C(=O)NCCCN1CCOCC1,-6,-18,x,-7,-6,11
CC(/C=C1\SC(=S)N(NC(=O)c2ccc(C)cc2)C1=O)=C\c1ccccc1,-2,40*,-1,-4,-25,-1
